Source: PubChem BioAssay (EPA / NIEHS)
Active and inactive are the calls of the source. How the source made its calls: active means hit-call score of the fitted dose curve at least 0.9, where 1 is the maximum; inactive means score below 0.9.

read-out: urokinase plasminogen activator (uPA), PLAU (gene 5328); assay: BSK_BE3C_uPA: BioMAP Diversity Plus: BE3C Assay for urokinase plasminogen activator (uPA) Biomarker Activity (AID 2283038); settings: primary human bronchial epithelial cells; actives raise or lower the signal;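 on outcome: uPA read one day after compound addition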
Description: BSK_BE3C is a cell-based, multiplexed-readout assay that uses bronchial epithelial cell, a human lung primary cell, with measurements taken at 24 hours after chemical dosing in a 96-well plate.BSK_BE3CA is an assay component measured in the BSK_BE3C assay. It measures uPA antibody related to regulation of gene expression using ELISA technology.Data from the assay component BSK_BE3CA was analyzed into 1 assay endpoint. This assay endpoint, BSK_BE3CA, was analyzed with bidirectional fitting relative to DMSO as the negative control and baseline of activity. Using a type of binding reporter, gain or loss-of-signal activity can be used to understand changes in the signaling as they relate to the gene PLAU. Furthermore, this assay endpoint can be referred to as a primary readout, because this assay has produced multiple assay endpoints where this one serves a signaling function. To generalize the intended target to other relatable targets, this assay endpoint is annotated to the protease intended target family, where the subfamily is serine protease.
The levels of cell surface (or secreted, indicated by the prefix "s") biomarker endpoints were measured by ELISA. Overt cytotoxicity to cells in confluent adherent cultures (all systems other than the BT system) was assessed by measuring total protein levels using sulforhodamine B (SRB) staining in parallel cultures at the time of biomarker measurements, indicated as SRB endpoints. For proliferation assays for adherent cell types, individual cell types are cultured at sub-confluence and relative cell numbers quantified by SRB staining at time points optimized for each system (48 h: 3C and CASM3C systems; 72 h: BT and HDF3CGF systems; 96 h: SAg system). SRB was performed by staining cells with 0.1% SRB after fixation with 10% TCA and reading wells at 560 nm.Viability and proliferation of PBMC (T cells) was quantified by Alamar Blue reduction for the SAg and BT systems. For PBMC viability (referred to as PBMC Cytotoxicity within the assay endpoint names), cells were plated (75,000/well in a 96-well plate) and then chemical samples added for 1 h before addition of activators, SEB and TSST-1 (20 ng/mL final concentration each). Cells were incubated for 90 h. Then, Alamar Blue (20 uL/well) (Invitrogen, Cat DAL1100) was added for 6 h, and the plates were read with a fluorescence microplate reader at 546/580 nm (excitation/emission). For PBMC proliferation, cells were plated and activated as above but incubated for only 16 h prior to addition of Alamar Blue. Plates were read after 6 h.

Row | SMILES | AC50 | outcome
1 | COc1ccc(OC(F)(F)F)cc1CN[C@H]1CCCN[C@H]1c1ccccc1 | 20 µM (active) | –
2 | CCCCCCCC(=O)OC | – | inactive
3 | O=C1NC(=O)C(c2ccccc2)(c2ccccc2)N1 | – | inactive
4 | CC(=O)OC1CC(C)OC(C)O1 (stereo not given) | – | inactive
5 | c1ccc2occc2c1 | – | inactive
6 | CC(C)COC(=O)CCCCC(=O)OCC(C)C | – | inactive
7 | CC(C)OC(=O)C(C)(C)Oc1ccc(C(=O)c2ccc(Cl)cc2)cc1 | – | inactive
8 | O=C(Oc1ccccc1)c1cccc(C(=O)Oc2ccccc2)c1 | – | inactive
9 | Cc1cc(SC2=C(O)C[C@@](CCc3ccc(N)cc3)(C(C)C)OC2=O)c(C(C)(C)C)cc1CO | – | inactive
10 | Cc1cc(Cc2ccc(N)c(C)c2)ccc1N | – | inactive
11 | CC(=O)S[C@H](C(=O)N[C@H]1Cc2ccccc2[C@H]2CCC[C@@H](C(=O)O)N2C1=O)C(C)C | – | inactive
12 | C/C=C/C=C/C(=O)O | – | inactive
13 | CC(C)NCC(O)c1ccc(O)c(O)c1 (stereo not given) | – | inactive
14 | NC(=Nc1ccccc1)Nc1ccccc1 | – | inactive
15 | O=C1c2c(O)cccc2Cc2cccc(O)c21 | – | inactive
16 | CCCCOC(=O)CCCCC(=O)OCCCC | – | inactive
17 | Cc1ccc(-c2cc(C(F)(F)F)nn2-c2ccc(S(N)(=O)=O)cc2)cc1 | 35.9 µM (active) | –
18 | CC(=O)[C@@]1(O)CC[C@H]2[C@@H]3CCC4=CC(=O)CC[C@]4(C)[C@H]3CC[C@@]21C | – | inactive
19 | N[C@@H](Cc1c[nH]c2ccccc12)C(=O)O | – | inactive
20 | NCCOCCOCCN | – | inactive

Row | SMILES | AC50 | outcome
21 | S=c1[nH]c2ccccc2s1 | – | inactive
22 | CCCCCCCCCC[N+](C)(C)[O-] | – | inactive
23 | COc1ccc(C(=O)Nc2nc3ccccc3c(NCc3ccccc3)c2C#N)cc1 | – | inactive
24 | CC(C)c1cccc(C(C)C)c1 | – | inactive
25 | CO[C@@H]1COCC[C@@H]1N[C@@H]1CC[C@@](C(=O)N2CCc3ncc(C(F)(F)F)cc3C2)(C(C)C)C1 | – | inactive
26 | CCc1cc(C2=C(C(=O)O)N(c3ccccc3C(F)(F)F)S(=O)(=O)c3ccccc32)cc2c1OCO2 | – | inactive
27 | O=C1OC(c2ccc(O)cc2)(c2ccc(O)cc2)c2ccccc21 | – | inactive
28 | Cc1ccc(C(C)(C)C)c(O)c1 | – | inactive
29 | CCCC(=O)O | – | inactive
30 | O=C(O)c1[nH]n(-c2ccc(S(=O)(=O)O)cc2)c(=O)c1N=Nc1ccc(S(=O)(=O)O)cc1 | – | inactive
31 | COC(=O)CCCC(=O)OC | – | inactive
32 | Nc1nc(Cl)nc2c1ncn2[C@H]1C[C@H](O)[C@@H](CO)O1 | – | inactive
33 | CN(C)CCCN1c2ccccc2Sc2ccc(Cl)cc21 | 36.4 µM (active) | –
34 | CC(=O)O[C@]1(C(C)=O)CC[C@H]2[C@@H]3C=C(Cl)C4=CC(=O)[C@@H]5C[C@@H]5[C@]4(C)[C@H]3CC[C@@]21C | 38.2 µM (active) | –
35 | OCC(O)CO | – | inactive
36 | CC(C)c1cccc(C(C)C)c1NC(=O)NS(=O)(=O)c1cc(C(C)(C)O)co1 | – | inactive
37 | CC(=O)CC(c1ccccc1)c1c(O)c2ccccc2oc1=O (stereo not given) | – | inactive
38 | CCC(C)N(C)C(=O)c1cc2ccccc2c(-c2ccccc2Cl)n1 (stereo not given) | – | inactive
39 | C=CCc1ccc(OC)c(OC)c1 | – | inactive
40 | CCc1nc(N)nc(N)c1-c1ccc(Cl)cc1 | – | inactive
